Bioassay records: PubChem BioAssay, National Center for Advancing Translational Sciences (NCATS)
HepG2 viability – qHTS for Inhibitors of TGF-b: Cytotox Counterscreen | HepG2 CAGA-GFP viability, ATP luminescence, 18 h | Potency, µM (top dose mostly 46.1 µM), for the others: at the highest dose activity change, negative = cytotoxicity, most hits filed as cytotoxic | 410,000 compounds, 0.76% hits | AID 588856, 2011; further: potency means the concentration at half of the fitted maximal effect
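CellTiter-Glo luminescence gave cytotoxicity after 18 hours at 37 degrees C. The cells were HepG2 CAGA-GFP in 1% FBS DMEM, stimulated with 500 pg/mL TGF-beta after compound addition. %Activity was normalised to no-cell wells (complete cell-killing) and DMSO (no toxicity), and curves were fitted and classified.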
DT40 TDP1 no CPT – qHTS for Inhibitors of human tyrosyl-DNA phosphodiesterase 1 (TDP1): qHTS in cells in absence of CPT | DT40 Tdp1-/- hTDP1 cells, no CPT, ATP luminescence, 48 h | Potency, µM (titrated, usually from 46.2 µM), for inactives: at the highest dose activity change, negative = growth inhibition, usual class: inhibitors | 420,000 compounds, 15% hits; further: potency means the concentration at half of the fitted maximal effect; on the % scale 0 is the no-effect control and ±100 the full control effect; nearly all actives have a fitted effect of over 55% in size
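Seeded 400 DT40-hTDP1 cells/well (vehicle DMSO, no 20 nM CPT); pinned compounds; ≥48 hr at 37 °C; CellTiter-Glo luminescence as viability measure.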
ASM inhibitor – Inhibitors of Secretory Acid Sphingomyelinase (S-ASM): qHTS | Sphingomyelin phosphodiesterase (Homo sapiens), P17405 | placental ASM, HMU-PC fluorogenic substrate, 60 min | Potency, µM (doses to about 57.5 µM), inactives show at the highest dose activity change, negative = inhibition, actives largely listed as inhibitors | 340,000 compounds, 0.006% hits; further: potency means the concentration at half of the fitted maximal effect
Target sequence (P17405 47-631 limits assumed): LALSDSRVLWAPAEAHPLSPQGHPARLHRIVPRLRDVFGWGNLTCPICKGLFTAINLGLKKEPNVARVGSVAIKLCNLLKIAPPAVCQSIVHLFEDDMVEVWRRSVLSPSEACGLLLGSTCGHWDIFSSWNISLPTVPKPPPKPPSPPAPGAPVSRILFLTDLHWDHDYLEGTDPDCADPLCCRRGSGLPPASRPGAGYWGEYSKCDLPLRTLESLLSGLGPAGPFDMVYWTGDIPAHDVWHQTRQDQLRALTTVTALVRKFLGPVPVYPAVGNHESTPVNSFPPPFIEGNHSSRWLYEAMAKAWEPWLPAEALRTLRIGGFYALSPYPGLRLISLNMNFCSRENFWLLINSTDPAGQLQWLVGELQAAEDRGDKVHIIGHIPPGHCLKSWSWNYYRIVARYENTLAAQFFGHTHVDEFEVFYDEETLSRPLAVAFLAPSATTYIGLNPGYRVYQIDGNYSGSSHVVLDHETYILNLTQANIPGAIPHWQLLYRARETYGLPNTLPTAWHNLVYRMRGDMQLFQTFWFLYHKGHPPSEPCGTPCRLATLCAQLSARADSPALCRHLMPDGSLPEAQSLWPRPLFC
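HMU-PC0 cleavage (9 uM final) by human placental ASM, 60 min at 37 °C following 10 min compound exposure at RT; stopped at pH 10, fluorescence Ex 386/Em 447 nm.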
TGFb inhibitor – qHTS for Inhibitors of TGF-b; HepG2 CAGA-GFP TGF-b/SMAD3 reporter, GFP fluorescence, 18 h; TGF-beta stimulated, 500 pg/mL final; Potency, µM (titrated, usually from 46.1 µM), for inactives: top-dose activity, negative = inhibition, most hits filed as inhibitors; 410,000 compounds, 1.2% hits; AID 588855, 2011; further: potency means the concentration at half of the fitted maximal effect; on the % scale 0 is the no-effect control and ±100 the full control effect; nearly all actives have a fitted effect of over 65% in size
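GFP signal (ex488/em500-530) from TGF-beta-stimulated HEPG2 CAGA-GFP cells, 500 pg/mL final, 18 h at 37 degrees C in DMEM plus 1% FBS, normalized to unstimulated and DMSO-stimulated controls.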
IL-1B inflam inh – qHTS for Inhibitors of Inflammasome Signaling: IL-1-beta AlphaLISA Primary Screen | AID 743279, 2014 | activity change, % at 57.5 µM | THP-1 LPS/ATP IL-1B secretion, AlphaLISA, 16 h; hits give low values | 360,000 compounds, 4.7% hits; in the data active means activity change below about -50%; inconclusive means mostly about -30% to -49%; further: on the % scale 0 is the no-effect control and ±100 the full control effect
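Secreted IL-1B measured by AlphaLISA bead assay after 16 h compound exposure of THP-1 cells; compounds (final up to 57.5 uM) added 1 h before LPS (250 ng/mL) and ATP (1.25 mM) stimulation; lower signal means less secretion.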
DT40 TDP1 CPT – qHTS for Inhibitors of human tyrosyl-DNA phosphodiesterase 1 (TDP1): qHTS in cells in presence of CPT; chicken DT40 Tdp1-/-;hTDP1 cells + 20 nM CPT, ATP luminescence, 48 h; 420,000 compounds, 12% hits; Potency, µM (highest dose often 46.2 µM), without a hit: at the top dose activity change, negative = growth inhibition, actives largely listed as inhibitors; further: potency means the concentration at half of the fitted maximal effect; on the % scale 0 is the no-effect control and ±100 the full control effect; nearly all actives have a fitted effect of over 55% in size
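Chicken DT40 Tdp1-/- cells complemented with human TDP1, 400 cells/well, exposed to compounds plus 20 nM camptothecin for at least 48 h at 37 C; viability read as ATP content by CellTiter-Glo luminescence.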
An asterisk follows results filed as active; u = inconclusive; x = no result shown; [ ] = another dose, or the depositor's remark. A selection: hits, their analogues and other compounds. The true share with any hit is near 19%. Unless noted, the call rests on the fitted dose curve; in most records, active means well fitted curve in the direction sought with a large enough effect; inconclusive means small, poorly fitted or top-dose-only effect, or another doubt; inactive means no such curve, though single readings can be large; an effect the other way counts as inactive or inconclusive.

SMILES | HepG2 viability | DT40 TDP1 no CPT | ASM inhibitor | TGFb inhibitor | IL-1B inflam inh | DT40 TDP1 CPT
COc1ccc(Cn2nnc(C(=O)Nc3cc(OC)ccc3OC)c2N)cc1 | -29% | u | x | u | x | 18µM*
CCN(CC)S(=O)(=O)c1ccc(OC)c(NC(=O)c2cn(CC)c3nc(C)ccc3c2=O)c1 | 4% | -3% | 1% | -5% | 4 | -4%
CCSc1nsc(NC(=O)Nc2cccc(OC)c2)n1 | -30% | u | u | 22µM* | -97* | u
COc1cc2c(cc1OC)C(COc1ccccc1OC)N(C(=O)C(C)C)CC2 (stereo unspecified) | 8% | -12% | 3% | 3% | -27 | 11%
CCN(CC)CCCN(Cc1cc2cc(OC)ccc2[nH]c1=O)C(=O)Nc1ccccc1 | 2% | u | 81% | 13% | -4 | u
COC(=O)c1cc2sc(Cl)cc2n1Cc1cc(C)ccc1C | -5% | -26% | x | 0% | x | -16%
Cc1ccccc1C(=O)N1CCN(c2ccc(NC(=O)c3ccco3)cc2Cl)CC1 | -20% | 9.2µM* | -10% | u | -89* | 15µM*
CC(=O)NC(CC(=O)Nc1cc(Cl)ccc1-n1cncn1)c1ccccc1 (stereo unspecified) | -3% | -11% | -4% | -4% | 16 | -3%
CN(Cc1ccccc1)C(=O)c1nc2ccccn2c1CN1CCc2sccc2C1 | -50% | u | 14% | 0% | -94* | -22%
CC(CNC1CCCCC1)OC(=O)c1ccc([N+](=O)[O-])cc1 (stereo unspecified) | 12% | 3% | -1% | 11% | 9 | 6%
O=C(O)c1cccc(NS(=O)(=O)c2ccc(-c3ccc(S(=O)(=O)Nc4cccc(C(=O)O)c4)cc3)cc2)c1 | -16% | -8% | -15% | -10% | 3 | 2%
Cc1ccc(N2CC(O)Cn3c2nc2c3c(=O)[nH]c(=O)n2C)cc1 (stereo unspecified) | 0% | 26% | 1% | -2% | 21 | 16%
COc1cc(Cl)c(C)cc1NC(=O)c1ccccc1-n1cnnn1 | -3% | u | 1% | 17% | 7 | u
CN1C(=O)c2[nH]nc(-c3ccc(F)cc3)c2C1c1cccc(O)c1 (stereo unspecified) | -15% | u | x | -8% | x | u
FC(F)(F)c1ccccc1-c1cncnc1NCCN1CCOCC1 | x | 1.5µM* | x | x | x | 1µM*
Cc1cccc2cc(CN(Cc3cccnc3)C(=S)NCCCN(C)C)c(=O)[nH]c12 | -12% | u | 5% | 1% | -7 | 13µM*
Cc1cccc(NC(=O)c2ccc(-n3cnc4cccnc43)cc2)c1C | -20% | x | x | 3% | x | x
Cc1cccc(Cn2c(SCc3ccc(C(=O)NCc4ccccc4F)cc3)nc3cccnc32)c1 | -40% | 21µM* | x | u | x | u
N#Cc1ccc(OCC(=O)OCC(=O)N2CCc3ccccc32)cc1 | -4% | 1% | x | 3% | -8 | -3%
N#CC(C#N)=C1SC(=Nc2ccccc2)C(=Nc2ccccc2)N1c1ccccc1 | 11% | 8.2µM* | -18% | -3% | -9 | 5.2µM*
NCCO | x | 7%[92.5 µM] | x | x | x | 6%[92.5 µM]
Cc1ccc(NC(=O)c2sc3ncn(CC(=O)N4CCN(c5ccccn5)CC4)c(=O)c3c2C)cc1F | -9% | -17% | -14% | -10% | 34 | u
